Compound activity (PubChem)
rCAG binder = binds r(CAG) RNA repeats. AID 651821. inhibition, % at 3 µM. hit rate 1.3% among 370,000. r(CAG) RNA repeat, TO-PRO-1 dye displacement fluorescence;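 active = inhibition above the plate cutoff, the mean of all test compounds on that plate plus 3 SD, cut at about 35% in these data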;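 also: 0% = DMSO alone and 100% = 100 µM mitoxantrone as full dye displacement; higher means more dye released from RNA so lower well fluorescence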
Pemphigus Ab inh = inhibitors of pemphigus antibody binding to human desmoglein-3 | P32926 | DSG3-coupled beads, scFv-anti-DSG3-GFP binding, flow cytometry; stronger effect = lower value | binding (percent of control), % at 10 µM | hit rate 0.48% among 310,000 | AID 588358;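 active = binding more than 3 SD below its plate's average and above zero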
ADAM17 inh = ADAM17 inhibition, QFRET primary screen; AID 720648; P78536; recombinant ADAM17, EDANS/DABCYL FRET peptide cleavage; hit rate 0.83% among 370,000; inhibition, % at 6.95 µM;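 active = inhibition above the mean of compounds lying between control limits plus 3 SD, set per campaign, cut at about 8.5% in these data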;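 also: 0% = DMSO-only wells as the low control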
Target sequence (P78536 215-824 limits assumed): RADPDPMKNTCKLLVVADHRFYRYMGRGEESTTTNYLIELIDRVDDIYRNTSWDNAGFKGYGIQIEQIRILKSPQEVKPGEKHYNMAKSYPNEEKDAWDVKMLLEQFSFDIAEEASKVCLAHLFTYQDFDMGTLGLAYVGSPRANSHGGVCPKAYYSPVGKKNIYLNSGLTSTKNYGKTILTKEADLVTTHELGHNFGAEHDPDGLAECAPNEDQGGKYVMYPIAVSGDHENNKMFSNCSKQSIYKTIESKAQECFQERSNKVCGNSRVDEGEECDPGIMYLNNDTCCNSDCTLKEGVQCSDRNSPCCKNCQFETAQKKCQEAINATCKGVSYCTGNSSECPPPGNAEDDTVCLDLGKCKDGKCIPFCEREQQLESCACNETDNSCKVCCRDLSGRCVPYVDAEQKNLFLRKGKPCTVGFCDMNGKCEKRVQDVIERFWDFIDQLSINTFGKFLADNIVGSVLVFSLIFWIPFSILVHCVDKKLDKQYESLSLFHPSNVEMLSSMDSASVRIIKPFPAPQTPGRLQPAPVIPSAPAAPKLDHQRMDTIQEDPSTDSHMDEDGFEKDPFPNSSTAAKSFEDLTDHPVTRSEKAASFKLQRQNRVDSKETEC
MPTP inh = blocks calcium-induced mitochondrial swelling; isolated mouse mitochondria, Ca2+ swelling absorbance, 30 min; hit rate 1.4% among 360,000; inhibition, % at 10 µM;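 active = inhibition of 50% or more, scaled per plate between neutral and stimulator controls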;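 also: 0% = DMSO wells given calcium and 100% = 1 mM EGTA wells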
proKLK7 act = activates the human kallikrein-7 zymogen; hit rate 0.9% among 370,000; activation, % at 7 µM; purified proKLK7, EDANS-DABCYL substrate fluorescence; 100% is mature enzyme control, 0% vehicle;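 active = activation above the mean of all tested compounds plus 3 SD, computed per campaign excluding outliers beyond control limits, cut at about 13% in these data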
ADAM10 inh = inhibitors of human ADAM10 | AID 720582 | hit rate 0.62% among 370,000 | recombinant ADAM10, EDANS/DABCYL FRET peptide cleavage, 3 h | inhibition, % at 7 µM;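 active = inhibition above a per-campaign cutoff equal to the mean of compounds falling between control-based bounds plus 3 SD, cut at about 20% in these data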;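 also: 0% = DMSO wells while the 100% control is not disclosed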
rCAG binder conf = r(CAG) RNA repeat binding, confirmation | shares compounds with rCAG binder | hit rate 70% among 4,300 | AID 652065 | inhibition, % at 3 µM | TO-PRO-1 dye displacement fluorescence;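 active = inhibition above a per-plate cutoff, the mean inhibition of sample wells plus 3 SD, cut at about 35% in these data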;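 also: loss of TO-PRO-1 fluorescence as compound displaces dye from 1x1 AA loop RNA; 0% = DMSO only wells and 100% = 100 µM mitoxantrone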
dCAG dye counter = counter-screen for rCAG RNA binders: DNA CAG dye complex inhibitors. shares compounds with rCAG binder. d(CAG) DNA oligo TO-PRO-1 dye displacement, fluorescence. inhibition, % at 3 µM. hit rate 94% among 4,300. AID 652068;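 active = inhibition above its plate's cutoff, the mean test-well inhibition plus 3 SD, cut at about 4.8% in these data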;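 also: 0% = DNA dye mix with DMSO and 100% = 100 µM mitoxantrone; hits displace the dye from DNA and so lower well fluorescence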
Starred values were filed as active, the others as inactive. In the library only some 4.7% were active in any assay of this set; here they are far more common.

For COc1ccccc1NC(=O)NNC(=O)c1cc2ccccc2cc1O the results were rCAG binder 42*, Pemphigus Ab inh 115, ADAM17 inh -1, MPTP inh 6, proKLK7 act -5, ADAM10 inh -7, rCAG binder conf 34 and dCAG dye counter 11*.
O=C1OC(c2ccccc2)(c2cc(Br)c(O)c(Br)c2)c2ccccc21 (centres undefined) was read as rCAG binder 50*, Pemphigus Ab inh 93, ADAM17 inh 2, MPTP inh 9, proKLK7 act 0, ADAM10 inh 3, rCAG binder conf 57* and dCAG dye counter 16*.
Screening COc1ccc2c(c1)Cc1cc(NC(=O)c3ccccc3-c3ccccc3C(=O)O)ccc1-2 returned rCAG binder 63*, Pemphigus Ab inh 103, ADAM17 inh -3, MPTP inh 1, proKLK7 act 0, ADAM10 inh 0, rCAG binder conf 66* and dCAG dye counter 28*.
Screening CCOc1ccccc1NC(=O)/C(C#N)=C/c1c(C)nn(-c2ccc(F)cc2)c1Cl returned rCAG binder 1, Pemphigus Ab inh 89, ADAM17 inh 0, MPTP inh 0, proKLK7 act 0 and ADAM10 inh 2.
CSCC[C@@H](Nc1nc(-c2ccccc2)nc2c1oc1ccccc12)C(=O)O was read as rCAG binder 69*, Pemphigus Ab inh 103, ADAM17 inh -3, MPTP inh -2, proKLK7 act 1, ADAM10 inh 1, rCAG binder conf 71* and dCAG dye counter 25*.
N#CC1=C(SCC(=O)NC2CC2)NC(=O)C(C#N)C12CCCCC2 (centres undefined) was read as rCAG binder 2, Pemphigus Ab inh 94, ADAM17 inh -4, MPTP inh 0, proKLK7 act 1 and ADAM10 inh 0.
`O=C(O)COc1ccccc1/C=C1\SC(=S)N(NC(=O)c2ccccc2O)C1=O` gave rCAG binder 61*, Pemphigus Ab inh 105, ADAM17 inh -5, MPTP inh -2, proKLK7 act 0, ADAM10 inh -3, rCAG binder conf 42* and dCAG dye counter 10*.
`CCc1ccc2oc(=O)cc(CN3CCN(Cc4ccccc4)CC3)c2c1` gave rCAG binder -5, Pemphigus Ab inh 93, ADAM17 inh -4, MPTP inh 0, proKLK7 act 1 and ADAM10 inh -13.
CC(C)S(=O)(=O)N[C@@H]1c2cc3c(cc2[C@H](c2ccccc2)[C@H]1C)OCO3 was read as rCAG binder 8, ADAM17 inh -7, proKLK7 act 1 and ADAM10 inh -9.
CCOc1ccc(S(=O)(=O)Nc2cc(SCC(=O)O)c(O)c3ccccc23)cc1 was read as rCAG binder 36*, Pemphigus Ab inh 104, ADAM17 inh -5, MPTP inh 0, proKLK7 act -2, ADAM10 inh -6, rCAG binder conf 60* and dCAG dye counter 24*.
For CCOc1ccc2nc(NC(=O)CSc3nc(-c4ccccc4)c(C#N)c(=O)[nH]3)sc2c1 the results were rCAG binder 83*, Pemphigus Ab inh 103, ADAM17 inh 0, MPTP inh 0, proKLK7 act 0, ADAM10 inh 0, rCAG binder conf 88* and dCAG dye counter 69*.
O=C(O)c1ccc(N/N=C/c2cc3cc4c(cc3nc2Cl)OCCO4)cc1 was read as rCAG binder 31, Pemphigus Ab inh 104, ADAM17 inh -15, MPTP inh 2, proKLK7 act -6 and ADAM10 inh -31.
For Cc1ccc(NC(=O)C2(C)CCCN(C(C)C)C2)cc1C (centres undefined) the results were rCAG binder 1, ADAM17 inh -1, MPTP inh 0, proKLK7 act 1 and ADAM10 inh -8.
`Cc1ccc(CSc2nnc(-c3cccc(S(=O)(=O)N4CCOCC4)c3)n2CC(C)C)cc1` gave rCAG binder 49*, Pemphigus Ab inh 95, ADAM17 inh 0, MPTP inh 5, proKLK7 act 0, ADAM10 inh 3, rCAG binder conf 0 and dCAG dye counter 0.
